# Test results as given in PubChem BioAssay.
# Values without a mark were called inactive. For some of these results: Results with a measured potency or affinity are listed apart. Activity calls are given as the source filed them. Unless noted, the rule behind the calls is not given here.
# Assays:
# [1] = antimalarial activity against Dd2 strain (AID 2302;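 active = growth inhibition above 50% at the single 2 µM test dose, taken to imply half-maximal potency below 2 µM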;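 note: 0% = DMSO untreated growth and 100% = chloroquine plus artemisinin killed control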); details: P. falciparum Dd2 in RBCs, LDH growth readout, 72 h; at 2 µM; hits give high values
# [2] = human hepatoma cell viability loss – ATP luminescence, cytotoxicity control for P. falciparum antimalarial project, primary screen (AID 2303;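 active = inhibition above 50%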;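 note: 0% = DMSO wells and 100% = digitonin-killed cells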); details: HepG2 viability, 24-48 h, at 10 µM, hits give high values
# [3] = molecular target: L-lactate dehydrogenase (Plasmodium falciparum (isolate CDC / Honduras)) (UniProt Q27743); experiment: PfLDH activity inhibition – cell lysate, 3D7 strain, counter-screen for P. falciparum growth inhibition project (AID 2304);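 note: 0% = vehicle and 100% = reference inhibitor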; details: P. falciparum 3D7 crude extract, LDH APAD/NBT absorbance; at 2 µM; hits give high values
# [4] = inhibition of 3D7 malaria parasite growth – strain 3D7 (AID 2306);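 note: 0% = DMSO wells and 100% = chloroquine plus artemisinin control wells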; details: P. falciparum 3D7 erythrocytic growth, LDH absorbance, 72 h; at 2 µM; hits give high values
# [5] = molecular target: Calcium-dependent protein kinase 1 (Plasmodium falciparum (isolate 3D7)) (UniProt P62344); experiment: PfCDPK1 kinase inhibitors, biochemical, TCAMS library (AID 1159585; cut-off not given, nearly all actives have IC50 up to about 0.98 µM;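 note: inhibitors leave more ATP so luminescence rises with inhibition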); details: recombinant PfCDPK1, Kinase-Glo ATP depletion luminescence
# [6] = molecular target: Plasmodium falciparum protein kinase 6 (PK6, PF3D7_1337100) (UniProt Q8IDW1); experiment: PfPK6 kinase inhibitors, biochemical, TCAMS library (AID 1159586); details: recombinant PfPK6, Kinase-Glo ATP depletion luminescence
# [7] = molecular target: Protein kinase 7 (PK7), Plasmodium falciparum 3D7 (PF3D7_0213400) (UniProt Q7YTF7); experiment: inhibition of Plasmodium PK7 catalytic activity – biochemical, TCAMS antimalarial set, Kinase-Glo luminescence (AID 1159587); details: recombinant PfPK7, Kinase-Glo ATP depletion luminescence
# [8] = molecular target: Calcium-dependent protein kinase 4 (Plasmodium falciparum (isolate 3D7)) (UniProt Q8IBS5); experiment: PfCDPK4 kinase inhibitors, biochemical, TCAMS library (AID 1159588; cut-off not given, nearly all actives have IC50 up to about 0.91 µM); details: recombinant PfCDPK4, Kinase-Glo ATP depletion luminescence
# Chain of Calcium-dependent protein kinase 4 (Plasmodium falciparum (isolate 3D7)) (Q8IBS5 whole entry, looked up): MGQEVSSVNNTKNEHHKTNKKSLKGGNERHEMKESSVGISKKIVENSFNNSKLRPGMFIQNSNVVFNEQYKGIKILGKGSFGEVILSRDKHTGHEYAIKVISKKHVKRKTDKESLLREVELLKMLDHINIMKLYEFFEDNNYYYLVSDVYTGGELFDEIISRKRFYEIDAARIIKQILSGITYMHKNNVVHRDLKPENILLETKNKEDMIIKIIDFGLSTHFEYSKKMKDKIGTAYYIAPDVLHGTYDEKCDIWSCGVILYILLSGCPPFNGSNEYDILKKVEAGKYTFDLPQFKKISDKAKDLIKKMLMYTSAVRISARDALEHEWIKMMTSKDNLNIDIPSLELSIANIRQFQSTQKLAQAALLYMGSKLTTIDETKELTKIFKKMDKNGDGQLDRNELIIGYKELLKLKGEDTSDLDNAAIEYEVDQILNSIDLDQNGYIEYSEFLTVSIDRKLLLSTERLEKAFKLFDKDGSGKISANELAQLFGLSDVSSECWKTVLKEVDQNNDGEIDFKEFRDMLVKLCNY
# Chain of Protein kinase 7 (PK7), Plasmodium falciparum 3D7 (PF3D7_0213400) (Q7YTF7 1-343): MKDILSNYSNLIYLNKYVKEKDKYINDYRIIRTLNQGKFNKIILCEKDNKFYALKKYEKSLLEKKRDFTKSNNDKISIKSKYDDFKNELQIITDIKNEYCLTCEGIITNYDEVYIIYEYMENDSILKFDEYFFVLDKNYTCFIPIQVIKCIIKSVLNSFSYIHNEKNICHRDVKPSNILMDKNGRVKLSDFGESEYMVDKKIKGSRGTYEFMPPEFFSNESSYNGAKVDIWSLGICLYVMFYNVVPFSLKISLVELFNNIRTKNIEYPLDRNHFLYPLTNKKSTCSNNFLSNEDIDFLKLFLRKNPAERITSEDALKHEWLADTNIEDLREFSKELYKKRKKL
# Chain of L-lactate dehydrogenase (Plasmodium falciparum (isolate CDC / Honduras)) (Q27743 whole entry, looked up): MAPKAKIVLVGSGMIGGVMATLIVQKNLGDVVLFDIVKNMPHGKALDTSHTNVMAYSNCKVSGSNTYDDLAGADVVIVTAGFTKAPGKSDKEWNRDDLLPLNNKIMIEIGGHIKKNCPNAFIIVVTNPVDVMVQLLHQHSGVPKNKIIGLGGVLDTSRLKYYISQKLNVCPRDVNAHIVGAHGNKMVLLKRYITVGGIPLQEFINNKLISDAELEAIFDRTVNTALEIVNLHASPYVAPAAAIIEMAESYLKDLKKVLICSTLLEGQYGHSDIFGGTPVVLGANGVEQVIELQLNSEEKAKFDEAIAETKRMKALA
# Chain of Calcium-dependent protein kinase 1 (Plasmodium falciparum (isolate 3D7)) (P62344 whole entry, looked up): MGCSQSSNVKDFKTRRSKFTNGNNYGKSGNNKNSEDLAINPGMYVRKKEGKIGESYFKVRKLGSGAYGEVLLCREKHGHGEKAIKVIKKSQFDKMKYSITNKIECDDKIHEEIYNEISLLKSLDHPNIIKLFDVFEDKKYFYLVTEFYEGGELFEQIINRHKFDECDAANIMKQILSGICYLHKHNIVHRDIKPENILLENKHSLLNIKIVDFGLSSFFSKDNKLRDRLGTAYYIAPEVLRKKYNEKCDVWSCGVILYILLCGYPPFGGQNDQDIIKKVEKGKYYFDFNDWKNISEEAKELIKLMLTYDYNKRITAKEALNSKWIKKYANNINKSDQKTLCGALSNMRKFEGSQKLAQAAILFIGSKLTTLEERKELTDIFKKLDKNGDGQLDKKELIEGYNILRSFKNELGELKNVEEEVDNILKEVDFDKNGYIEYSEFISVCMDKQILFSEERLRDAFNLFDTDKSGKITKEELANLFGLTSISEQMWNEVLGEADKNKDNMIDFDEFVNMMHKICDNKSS
# Chain of Plasmodium falciparum protein kinase 6 (PK6, PF3D7_1337100) (Q8IDW1 1-305): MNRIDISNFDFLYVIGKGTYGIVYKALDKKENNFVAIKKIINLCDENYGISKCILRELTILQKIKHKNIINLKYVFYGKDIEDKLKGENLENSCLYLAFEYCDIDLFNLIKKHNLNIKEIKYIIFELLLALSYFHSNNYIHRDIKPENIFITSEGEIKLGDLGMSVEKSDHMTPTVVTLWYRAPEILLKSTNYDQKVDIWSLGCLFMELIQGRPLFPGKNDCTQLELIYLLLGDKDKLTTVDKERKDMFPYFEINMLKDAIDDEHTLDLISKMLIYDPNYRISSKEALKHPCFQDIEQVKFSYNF
SMILES,growth inhibition [1],inhibition [2],inhibition [3] [%],growth inhibition [4],outcome [5],outcome [6],outcome [7],outcome [8]
C[C@H](Cc1ccc(OCCCCCCOc2ccc(C[C@@H](C)NC(=O)[C@H](O)c3cccc(Cl)c3)cc2)cc1)NC[C@H](O)c1cccc(Cl)c1,99% (active),39%,-3,99% (active),inactive,inactive,inactive,inactive
CC(=NNC(=S)NCCc1ccccc1)c1ccccn1,99% (active),73% (active),8,100% (active),inactive,inactive,inactive,inactive
CC(C)COc1ccc(Cl)cc1Cc1nc(-c2nc3ccc(CN4CCN(C)CC4)cc3[nH]2)co1,57% (active),5%,7,101% (active),inactive,inactive,inactive,inactive
CCc1ccc(NC(=O)c2ccc(CN3CCCN(Cc4cccs4)CC3)cc2)cc1,-1%,57% (active),0,87% (active),inactive,inactive,inactive,inactive
COc1cc(C(=O)Nc2ccc(-c3nc4ccccc4[nH]3)cc2)cc(OC)c1OC,33%,13%,-8,99% (active),inactive,inactive,inactive,inactive
CN(C)CCN(Cc1ccccc1-c1ccc(CNCCc2ccccc2)cc1)C(=O)c1ccccc1,97% (active),81% (active),-3,95% (active),inactive,inactive,inactive,inactive
COc1ccc(NC(=O)[C@H](Cc2ccccc2)Nc2cc(C)nc(NCCOc3ccccc3)n2)cc1,25%,11%,3,98% (active),inactive,inactive,inactive,inactive
CC(C)(C)c1cc2cc(Nc3ccnc4cc(-c5nccs5)ccc34)ccc2[nH]1,97% (active),5%,-1,101% (active),inactive,inactive,inactive,inactive
CCc1ccc(-c2nc3cc(NC(=O)c4cc([N+](=O)[O-])cc([N+](=O)[O-])c4)ccc3o2)cc1,12%,12%,2,93% (active),inactive,inactive,inactive,inactive
O=C(/C=C/c1ccc(F)cc1)NC1CCC(CCN2CCCN(c3ccc(C(F)(F)F)cn3)CC2)CC1 (stereo not drawn),13%,29%,-1,97% (active),inactive,inactive,inactive,inactive
CN(Cc1ccc(NC(=O)CCC2CCN(C(=O)/C=C/c3ccc(Cl)c(Cl)c3)CC2)cc1)C1CCOCC1,2%,10%,0,94% (active),inactive,inactive,inactive,inactive
CC(=O)c1ccc2nc[nH]c(=O)c2c1,99% (active),79% (active),-1,96% (active),inactive,inactive,inactive,inactive
Cc1ccc2c(c1)NC[C@@]21CCN(C[C@@H](O)C2CCN(c3ccnc(Cl)c3)CC2)C[C@@H]1C,69% (active),46%,-5,87% (active),inactive,inactive,inactive,inactive
NC1CCN(c2nc(NCCc3ccc(O)cc3)nc(NCc3ccccc3-c3ccc(C(F)(F)F)cc3)n2)CC1,72% (active),18%,1,100% (active),inactive,inactive,inactive,inactive
CCn1c(C2CCN(CCC3CCN(C(=O)/C=C/c4ccc(Cl)c(Cl)c4)CC3)CC2)nc2ccccc21,0%,17%,2,86% (active),inactive,inactive,inactive,inactive
Fc1cccc(COc2ccc(Nc3ncnc4sc(C#CC5CCCCN5)cc34)cc2Cl)c1 (stereo not drawn),100% (active),30%,3,101% (active),inactive,inactive,inactive,inactive
CCCCC([C@@H](Cc1ccc2ccccc2c1)C(=O)N[C@H](C(=O)NC)C(C)(C)C)N(O)C=O (stereo partly drawn),97% (active),-6%,5,100% (active),inactive,inactive,inactive,inactive
CCOc1cc(C(=O)NCCN2CCCCC2)ccc1-c1nc2ccc(Cl)cc2[nH]1,8%,4%,-3,99% (active),inactive,inactive,inactive,inactive
Nc1nc2cccc3ccc4cccc1c4c32,69% (active),26%,-1,101% (active),inactive,inactive,inactive,inactive
CN1CCC(NCc2cccc(-c3ccc(S(=O)(=O)NCc4ccccc4)c(F)c3)c2)CC1,99% (active),94% (active),-8,99% (active),inactive,inactive,inactive,inactive
c1ccc(C2CCC(N3CCC(N4CCN(c5ccccc5)CC4)CC3)CC2)cc1 (stereo not drawn),34%,6%,-3,97% (active),inactive,inactive,inactive,inactive

SMILES,growth inhibition [1],inhibition [2],inhibition [3] [%],growth inhibition [4],outcome [5],outcome [6],outcome [7],outcome [8]
O=C1CCCN1CCCNCc1ccc(-c2ccc(-c3nc4ccc(F)cc4[nH]3)s2)cc1,91% (active),19%,0,100% (active),inactive,inactive,inactive,inactive
O=C(Nc1ccc(-c2ccc(-c3nc4ccccc4[nH]3)s2)cc1)Nc1ccc(Cl)c(Cl)c1,99% (active),89% (active),2,102% (active),inactive,inactive,inactive,inactive
COc1cc2c(cc1C(F)(F)F)N(C(=O)Nc1cc(F)cc(-c3cccnn3)c1)CC2,34%,21%,6,90% (active),inactive,inactive,inactive,inactive
Cc1cc2ccc(/C=C/C(=O)NC3CCC(CCN4CCc5ccc(C#N)cc5CC4)CC3)cc2[nH]1 (stereo not drawn),56% (active),19%,-1,84% (active),inactive,inactive,inactive,inactive
Cc1ccc2nc(C)cc(NN=Cc3cccc(Cl)c3)c2c1,98% (active),12%,2,102% (active),inactive,inactive,inactive,inactive
Cc1cc(NC(=O)Nc2ccc(C(C)C)cc2)c2ccccc2n1,16%,7%,-1,99% (active),inactive,inactive,inactive,inactive
CC(=O)Nc1ccc(CN2CCCN(c3cc(NC(=O)c4cccc(C)c4)ccn3)CC2)cc1,10%,-2%,-1,92% (active),inactive,inactive,inactive,inactive
c1ccc2c(C3CCN(CCCCOc4ccc5c(c4)CCN(CC4CC4)CC5)CC3)c[nH]c2c1,97% (active),74% (active),-8,99% (active),inactive,inactive,inactive,inactive
COc1ccc(-c2cn3c(C(=O)Nc4ccccc4Cl)c(-c4ccccc4)c4c3n2CCCC4)cc1,1%,7%,-4,100% (active),inactive,inactive,inactive,inactive
CCc1cc2c3c(N)nc(N)nc3ccc2n1C(C)CC (stereo not drawn),99% (active),73% (active),0,100% (active),inactive,inactive,inactive,inactive
CCN1CCCC(Nc2ccnc3cc4ccccc4cc23)C1 (stereo not drawn),100% (active),38%,2,101% (active),inactive,inactive,inactive,inactive
Cc1cccc(C(O)CNc2ccnc(Nc3cccc(-c4csc(C)n4)c3)n2)c1 (stereo not drawn),88% (active),29%,2,99% (active),inactive,inactive,inactive,inactive
CCc1cccc(OCCCON2C(N)=NC(N)=NC2(C)C)c1,94% (active),63% (active),5,95% (active),inactive,inactive,inactive,inactive
N=C(N)c1ccc(C=CC(=O)NCC(O)CNC(=O)C=Cc2ccc(C(=N)N)cc2)cc1 (stereo not drawn),80% (active),-14%,-1,90% (active),inactive,inactive,inactive,inactive
COC(=O)c1cccc(CNCc2ccc(-c3ccc(-c4nc5ccc(F)cc5[nH]4)cc3)cc2)c1,95% (active),8%,2,100% (active),inactive,inactive,inactive,inactive
Cc1ccc(O)c(C(=O)c2cnc3c(c2)c(-c2ccc(F)cc2)c(C#N)c(=O)n3C)c1,56% (active),17%,2,93% (active),inactive,inactive,inactive,inactive
O=C(NC1CCN(Cc2ccccc2)CC1)c1ccc(-c2nc3cc(Cl)c(Cl)cc3[nH]2)s1,99% (active),17%,-1,103% (active),inactive,inactive,inactive,inactive
Oc1cccc2c1CC(NCc1ccccc1)CC2 (stereo not drawn),24%,4%,6,90% (active),inactive,inactive,inactive,inactive
COc1ccc(CNC2CCN(C)CC2)cc1-c1ccc(S(=O)(=O)NC2CCC2)s1,94% (active),32%,5,100% (active),inactive,inactive,inactive,inactive
Cc1nnc(-c2ccc3ccccc3c2)c2cn(-c3cccc([N+](=O)[O-])c3)nc12,67% (active),29%,3,91% (active),inactive,inactive,inactive,inactive
